# Compounds with a hit are over-represented: about 4.7% of the library has one in this group of screens.
# TIM10 inh: growth inhibitors of TIM10 yeast strain. 1.4% of 330,000 active. inhibition, % at 10 µM. AID 463195. S. cerevisiae TIM10 strain growth, BacTiter-Glo luminescence, 24 h;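 active = inhibition of 40% or more at the single tested concentration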;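 note: wild-type TIM10 isogenic control strain grown at permissive 25 °C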
# ATG4B inh: inhibitors of human ATG4B cysteine protease | Q9Y4P1 | ATG4B cleavage of LC3-PLA2, NBD-HPC fluorescence, 1 h | inhibition, % at 8.33 µM | 0.51% of 340,000 active; in the data active = inhibition above about 40%
# Target sequence (Q9Y4P1 whole entry, looked up): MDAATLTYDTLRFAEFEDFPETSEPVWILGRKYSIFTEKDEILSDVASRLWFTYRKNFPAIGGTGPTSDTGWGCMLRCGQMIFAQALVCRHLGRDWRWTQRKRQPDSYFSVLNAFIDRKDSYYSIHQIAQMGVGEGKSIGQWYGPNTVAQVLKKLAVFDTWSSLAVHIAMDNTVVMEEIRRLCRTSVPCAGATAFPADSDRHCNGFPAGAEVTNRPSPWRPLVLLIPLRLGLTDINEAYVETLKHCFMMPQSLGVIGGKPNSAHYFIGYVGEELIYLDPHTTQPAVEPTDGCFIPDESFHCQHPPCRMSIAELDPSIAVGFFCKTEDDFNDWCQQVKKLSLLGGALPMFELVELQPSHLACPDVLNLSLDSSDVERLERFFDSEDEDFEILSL
# PfHsp90 set2: growth inhibition of yeast expressing Plasmodium Hsp90; AID 504621; inhibition, % at 9.4 µM; S. cerevisiae expressing PfHsp90, BacTiter-Glo ATP, 48 h; yeast lacking PDR1 and PDR3 efflux regulators; 0.32% of 310,000 active;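 active = every replicate shows inhibition above about 80%, whatever the replicate mean, limit read from the data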;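 note: 0% = DMSO neutral controls and 100% = 20 µM radicicol positive controls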
# tim23-1 inh: inhibits growth of tim23-1 mutant yeast; AID 463212; S. cerevisiae tim23-1 growth, BacTiter-Glo luminescence, 24 h; 1.3% of 330,000 active; inhibition, % at 20 µM;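 active = growth inhibition of the mutant yeast at or above 50%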;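 note: temperature-sensitive mutant grown at 25 °C; plate controls were DMSO-treated mutant yeast for no effect and medium wells lacking yeast for full effect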
# tim10-1 inh: growth inhibitors of tim10-1 mutant yeast. S. cerevisiae tim10-1 ts strain growth, BacTiter-Glo, 24 h. inhibition, % at 20 µM. AID 463190. 2.2% of 330,000 active;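 active = inhibition of at least 40%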;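 note: mutant grown at 25 °C; 0% = DMSO wells with yeast and 100% = wells holding no yeast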
# SKKanGAS inh: blocks kanamycin growth of S. pyogenes SKKanGAS strain; AID 1662; inhibition, % at 7.5 µM; BacTiter-Glo, 6 h; 1.3% of 300,000 active;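 active = mean replicate score, as percent of positive control median, at least 50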;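 note: strain carries kanamycin resistance gene driven by streptokinase promoter and grows in 40 µg/ml kanamycin; loss of luminescence reflects streptokinase promoter inhibition or plain growth inhibition; 0% = median of DMSO wells and 100% = positive control at its reference dose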
# tim10-1 conf: confirmation of tim10-1 mutant yeast growth inhibitors; inhibition, % at 20 µM; 56% of 7,400 active; shares compounds with tim10-1 inh; S. cerevisiae tim10-1 ts strain growth, BacTiter-Glo, 24 h; AID 463213;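 active = inhibition of yeast growth at or above a set limit in either of two repeat tests at 20 µM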;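 note: tim10-1 mutant grown at permissive 25 °C to find synthetic lethal compounds; 0% = DMSO yeast wells and 100% = medium wells without yeast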
# The depositor's hits bear a star; ? = inconclusive; / = no result given.
SMILES,TIM10 inh,ATG4B inh,PfHsp90 set2,tim23-1 inh,tim10-1 inh,SKKanGAS inh,tim10-1 conf
COc1ccc(NC(=O)CC2SC(=O)NC2=O)cc1 (stereo not given),10,4,-25,36,41*,3,34*
O=C(N/N=C(\CC(=O)c1cccs1)C(F)(F)F)c1ccncc1,20,5,6,21,20,-2,/
Cn1c(CNc2ccc(Cl)cc2)nc2ccccc21,-7,-2,-4,21,14,4,/
CCCCc1ccc(/C=C2\C(=O)ON=C2c2ccccc2)s1,18,9,-12,21,40*,2,29
CCN(CC)C(=O)CSc1nnc(-c2ccco2)n1Cc1ccco1,7,-3,/,6,21,2,/
COc1cc(OC)cc(C(=O)NC(C)c2cnn(-c3ccccc3C)c2C)c1 (stereo not given),9,-14,-2,-2,12,6,/
COc1ccc(C(=O)O/N=C(\N)c2ccccc2)cc1OC,19,-3,-7,23,51*,-4,53*
O=[N+]([O-])c1ccc(N2CCCCC2)nc1N1CCCCC1,8,11,4,22,23,1,/
CCNC(=S)NNC(=O)c1cc(-c2cc(C)ccc2C)nc2ccccc12,30,10,1,33,45*,7,41*
COc1cccc(NC(=O)CSc2nc3c([nH]c4ccccc43)c(=O)n2C)c1,-9,-10,11,-18,17,0,/
CN(c1ccccc1)S(=O)(=O)c1ccc(NC(=O)c2nc(S(C)(=O)=O)ncc2Cl)cc1,18,6,-3,26,43*,-7,-1
N#Cc1c(-c2ccccc2)nc(SCc2cccc(Cl)c2)[nH]c1=O,17,38,-33,33,42*,?,27
COc1ccc(-n2c(=S)[nH]c3ccccc32)cc1,28,-8,-5,26,42*,4,15
Cc1ccc(S(=O)(=O)N2CCN(CC(=O)Nc3ccc(N4CCOCC4)cc3)CC2)cc1C,4,-9,-32,19,18,9,/
CCOC(=O)c1sc(Nc2cccc(C)c2C)nc1C,32,/,/,27,43*,5,32*
COc1ccc2nc(COC(=O)c3ccco3)c(C(C)=O)[n+]([O-])c2c1,-4,-1,-1,20,19,0,/
COc1cc(/C=C/c2cc(C(=O)O)c3ccccc3n2)cc(OC)c1O,25,-5,16,25,21,9,/
COc1cc2c(cc1OC)C(COc1cccc(C(F)(F)F)c1)NCC2 (stereo not given),40,1,1,40,47*,-4,47*
O=C(CSC(=S)N1CCCC1)Nc1cc2c(cc1Br)OCCO2,5,-2,4,9,7,-5,/
COc1ccccc1-c1nnc(SCC(=O)Nc2ccc3[nH]c(=O)[nH]c3c2)n1N,-8,7,-15,6,10,-3,/
CCC(C)NC(=O)c1ccc2c(SCC(=O)O)c3c(nc2c1)CCCC3 (stereo not given),1,-6,-21,-1,12,2,/
Cc1cccc(N2CCN(CC(=O)Nc3ccc(S(=O)(=O)N4CCOCC4)cc3)CC2)c1C,22,-6,-14,23,41*,6,19
Cc1cc(Br)ccc1NC(=O)c1ccco1,-13,-5,-1,7,-9,-1,/
Cc1ccc(S(=O)(=O)/N=C/c2cc(Br)ccc2O)cc1,13,1,5,36,10,-6,/
COC(=O)c1c(NC(=O)c2nn(C)cc2Cl)sc2c1CCCC2,32,-8,/,44,50*,38,14
SMILES,TIM10 inh,ATG4B inh,PfHsp90 set2,tim23-1 inh,tim10-1 inh,SKKanGAS inh,tim10-1 conf
CC(C)(O)C#Cc1ccc(C(=O)N2CCN(c3ccc([N+](=O)[O-])cc3)CC2)cc1,27,-17,17,4,46*,8,38*
CC/C(=N\NC(=S)Nc1cc(C)ccc1C)c1ccc(OC(F)F)cc1,31,-2,-15,49,58*,69*,36*
CCN1CCSc2ccc(C(=O)NCc3ccccc3Br)cc21,14,38,-17,35,22,-2,/
Cc1ccc(-c2noc(CCCOc3ccc(Cl)cc3Cl)n2)cc1,3,6,1,12,19,23,/
CCCCn1c2c(c(=N)c3ccccc31)CCC2,2,-4,-1,4,-24,1,/
S=C(NCc1ccco1)N1CCN(c2ccc(Cl)cc2)CC1,32,-1,-20,31,49*,-8,23
CCOC(=O)Cc1nnc(Nc2ccc(C)cc2)c2ccccc12,21,-10,-4,36,28,6,/
S=c1[nH]nc(-c2ccco2)n1/N=C/c1cccc(Cl)c1Cl,32,23,-53,36,41*,18,33*
O=C(Oc1ccc(C(=S)N2CCOCC2)cc1)c1ccccc1[N+](=O)[O-],29,17,-4,29,42*,-3,37*
COc1cccc(N(C(=O)c2nc3nccc(C)n3n2)c2nc3ccccc3s2)c1,18,-2,-17,31,48*,5,24
CCOC(=O)C1CCN(c2nc(-c3ccc(Br)cc3)nc3ccccc23)CC1,19,-10,/,8,12,7,/
CC(NC(=O)Cc1cccs1)C(c1cccs1)N1CCN(c2ccccc2F)CC1 (stereo not given),31,2,0,32,46*,5,37*
NNc1nc2c(F)cc(F)cc2s1,26,4,-62,45,41*,5,18
Cc1nc2c(-c3ccc(F)cc3)c(C)nn2c(N2CCOCC2)c1C,31,4,-3,34,45*,-6,26
COc1ccc(S(=O)(=O)NN(C)c2ncc(C(F)(F)F)cc2Cl)cc1,7,1,5,15,40*,-4,15
CC(C)NS(=O)(=O)c1ccc(Oc2ncc(C(F)(F)F)cc2Cl)cc1,8,-9,-71,20,49*,0,26
COc1ccc2c(c1)CC/C(=C\c1ccc(OC)c(Cn3nc(C)cc3C)c1)C2=O,14,2,/,13,40*,17,11
N#CCc1ccc(Oc2ncc(C(F)(F)F)cc2Cl)cc1,31,1,-13,39,48*,-4,28
O=c1[nH][nH]c(-c2ccccc2O)c1C(C[N+](=O)[O-])c1ccccc1 (stereo not given),36,-7,12,42,45*,-15,31
O=C(CSCc1ccccc1Cl)Nc1ccc(C(=O)O)cc1,5,-3,-24,-3,0,-2,/

# Screens deposited in PubChem by several laboratories.
